# Screening results: PubChem, National Center for Advancing Translational Sciences (NCATS)
# AMA1-RON2 inh: AMA1-RON2 (P. falciparum) interaction inhibition; AID 720542; 0.2% of 360,000 active; Potency, µM (series often up to 58.2 µM), most hits filed as inhibitors; AlphaScreen AMA1-biotinylated RON2 peptide binding; also: nearly all actives have a fitted effect of over 45% in size
#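 AMA1 (3D7) with his tag at 25 nM final met compounds first, then biotinylated RON2 peptide at 25 nM; detection used donor plus acceptor beads, 10 µg/mL apiece, read by AlphaScreen after 30 min at room temperature.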
# Pf growth 48h: inhibits P. falciparum growth in the first generation, 48 h; 5.9% of 310,000 active; Potency, µM (highest dose often 28.7 µM), hits mostly inhibitors; P. falciparum luciferase growth in erythrocytes, 48 h; AID 504832
#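 Read-out is firefly luciferase luminescence from an integrated reporter in P. falciparum, so falling signal marks reduced parasite growth. Infected erythrocytes were at 2% hematocrit and 0.1% parasitemia (final) in Albumax-supplemented RPMI 1640.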
# AmpC no deterg: inhibitors of E. coli AmpC beta-lactamase without detergent; AmpC nitrocefin hydrolysis, absorbance 480 nm, 0.0001% Triton; P00811; Potency, µM (top dose mostly 57.1 µM), usual class: inhibitors; 0.52% of 330,000 active; AID 485341; also: nearly all actives have a fitted effect of over 20% in size
# Target sequence (P00811 whole entry, looked up): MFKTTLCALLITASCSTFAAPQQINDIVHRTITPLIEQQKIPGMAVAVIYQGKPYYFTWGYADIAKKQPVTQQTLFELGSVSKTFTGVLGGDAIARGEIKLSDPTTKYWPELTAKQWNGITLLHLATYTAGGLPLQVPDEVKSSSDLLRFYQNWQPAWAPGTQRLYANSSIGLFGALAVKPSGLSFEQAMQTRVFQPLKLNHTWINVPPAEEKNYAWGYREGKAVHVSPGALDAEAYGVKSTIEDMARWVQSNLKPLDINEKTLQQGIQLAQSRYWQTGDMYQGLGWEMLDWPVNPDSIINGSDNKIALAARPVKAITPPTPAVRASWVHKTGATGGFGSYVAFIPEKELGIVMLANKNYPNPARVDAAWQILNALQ
#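 AmpC (5.3 nM in the dispensed reagent) in 20 mM phosphate pH 7.0 with 0.01% (detergent screen) or 0.0001% Triton X-100 was preincubated with compounds for 15 min at room temperature. Nitrocefin was then added from an 800 uM solution, and hydrolysis was followed at 480 nm.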
# Pf growth 96h: P. falciparum growth inhibition at 96 hour, primary screen for plastid delayed-death inhibitors; 6.9% of 320,000 active; P. falciparum luciferase reporter growth, 96 h; Potency, µM (top dose mostly 28.7 µM), most hits filed as inhibitors; AID 504834
#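 Cell-based qHTS: luciferase-tagged P. falciparum in erythrocytes (2% hematocrit, 0.05% parasitemia final) incubated with compounds for 96 hours, 37 C, 5% CO2; luciferase detection reagent then added and luminescence measured.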
# HCV inh: HCV inhibition. 3.4% of 340,000 active. Huh7.5.1 HCVcc-Cre infection, luciferase reporter, 44 h. Potency, µM (titrated, usually from 41.8 µM), actives largely listed as inhibitors. AID 651820
#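 Seed cells (1,000/well) for 4 h; treat with compound and infect with HCVcc-Cre, moi about 0.5. Incubate 44 h, then detect luciferase activity.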
# AmpC inh detg: inhibitors of E. coli AmpC beta-lactamase with detergent; AmpC hydrolysis of nitrocefin, absorbance 480 nm, 0.01% Triton; 0.041% of 370,000 active; P00811; Potency, µM (doses to about 114 µM), actives largely listed as inhibitors; also: nearly all actives have a fitted effect of over 25% in size
#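 AmpC (5.3 nM in the dispensed reagent) in 20 mM phosphate pH 7.0 with 0.01% (detergent screen) or 0.0001% Triton X-100 was preincubated with compounds for 15 min at room temperature. Nitrocefin was then added from an 800 uM solution, and hydrolysis was followed at 480 nm.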
# Hits are given with their value; n = inactive; u = inconclusive; x = not tested or not shown; [ ] = another dose, or the depositor's remark. An excerpt weighted towards active compounds, which were near 11% of everything screened. Calls follow the shape of the dose curve; as a rule, active = well fitted curve in the direction sought with a large enough effect; inconclusive = small, poorly fitted or top-dose-only effect, or another doubt; inactive = no such curve, though single readings can be large; an effect the other way counts as inactive or inconclusive.
SMILES,AMA1-RON2 inh,Pf growth 48h,AmpC no deterg,Pf growth 96h,HCV inh,AmpC inh detg
Cc1nccc(-c2cccc(N/N=C(\C#N)C(=O)c3ccccc3)c2)n1,n,13µM,n,5.2µM,n,n
C[C@@H]1CCC(=O)N(CC[C@H](Sc2ccc(Br)cc2)c2ccccc2)CC1,n,u,n,u,u,n
Cc1ccc(C)c(NC(=O)Cn2c(=O)n(CC(=O)NCCc3ccccc3)c(=O)c3ccccc32)c1,x,x,x,x,x,n
Cc1nc2ccc(S(=O)(=O)CCC(=O)Nc3ccc(C)c(C)c3)cc2s1,x,x,x,x,x,n
Cc1cc2ccccc2n1CCNC(=O)c1ccc(S(=O)(=O)N2CCCCC2)cc1,n,2.08µM,n,1.65µM,n,n
CCCC/C(C)=N/NC(=O)CN(c1ccc(Br)cc1)S(=O)(=O)c1ccccc1,n,n,n,n,n,n
CN(C)/C=N/C(=S)Nc1ccc(Cl)cc1Cl,n,n,n,n,14.1µM,n
CCN(CC)c1ccc2c(C)c(-c3ccc(N)cc3)c(=O)oc2c1,n,u,n,u,8.91µM,u
Oc1c(CN2CCOCC2)cc(CN2CCOCC2)c(O)c1O,11.2µM,x,x,x,n,x
CCOC(=O)C1CCN(S(=O)(=O)c2ccc3[nH]c4c(c3c2)CCCC4)CC1,n,n,n,10µM,n,n
COc1ccc(OC)c(C(O)C(C)N)c1 (configuration not stated),n,n,n,n,n,n
Cc1cccc(C(=O)Nc2ccc3c(c2)CC2(C(=O)N(C)C(=O)N(C)C2=O)C2CCCN32)c1 (configuration not stated),n,u,n,8.28µM,n,n
CN1CCc2nc3sc(C#N)c(N)c3c(-c3cccs3)c2C1,n,13µM,n,x,u,n
Cc1cc2cc(CNC(=O)c3ccc(S(=O)(=O)N4CCOCC4)cc3)ccc2n1C,n,13µM,n,u,n,u
CCOC(=O)c1cc(-c2ccc(N3CCOCC3)cc2)nn1-c1ccc(F)cc1F,n,11.7µM,n,11.7µM,11.2µM,u
Cc1ccc(C)c(N(C)C(=O)c2cn(C)c(=O)c3ccccc23)c1,x,x,x,x,x,n
Cc1cc(NC(=O)CSc2ccc(F)cc2)no1,n,n,n,n,n,u
CCCCOC(=O)c1ccc(NC(=S)N2CCN(c3ncc4c(=O)c(C(=O)O)cn(CC)c4n3)CC2)cc1,n,2.62µM,n,1.31µM,n,n
Cc1nn(CCCC(=O)Nc2cc(Oc3ccccc3)cc([N+](=O)[O-])c2)c(C)c1[N+](=O)[O-],n,n,n,n,u,n
O=C(NC(=S)NC1CCS(=O)(=O)C1)c1ccccc1Br (configuration not stated),n,n,n,5.9µM,n,n
COc1ccccc1C(=O)Nc1ccc2c(c1)CC1(C(=O)N(C)C(=O)N(C)C1=O)C1CCCN21 (configuration not stated),n,u,n,2.62µM,n,n
Brc1cc2c(cc1Cn1c(-c3cncs3)nc3ccccc31)OCO2,n,u,n,u,n,u
C[C@@H](N)[C@@H](O)c1ccc(O)c(O)c1,x,n,x,0.6µM,x,x
COc1ccc(NC(=O)CN(c2ccc(C)cc2)S(=O)(=O)c2cccc3nonc23)cc1OC,x,x,x,x,x,n
COc1ccccc1N1CCN(S(=O)(=O)c2c(C)[nH]c(C)c2C(=O)N2CCCCC2)CC1,n,n,n,n,n,u
Cc1ccc(-n2nnnc2SCC(=O)N2CCN(C(=O)c3ccco3)CC2)c(C)c1,n,n,n,6.6µM,n,n
Cc1ccc(Cl)cc1NC(=O)Cn1cc2c(n1)CCCCC2,x,x,x,x,x,n
Cc1ccccc1NC1c2ccccc2C(=O)N1Cc1ccco1 (configuration not stated),n,x,n,8.3µM,n,n
CCCCc1cc(=O)oc2cc(OCC(=O)N3C[C@H]4C[C@@H](C3)c3cccc(=O)n3C4)ccc12,n,n,n,8.3µM,n,u
